Data: the supplement of paper PMC6135742
Structures can show the parent of a compound that is named as a salt. Over roughly 2,600 compounds, “total cell number (DAPI+ nuclei) relative to DMSO vehicle control” has its median near -1.4; the lowest 2% begin near -23. This is one part of a sample in which the lowest values are shown more often than they occur.

system: jimpy (Plp1 jimpy) mouse iPSC-derived oligodendrocyte progenitor cells; test: total cell number (DAPI+ nuclei) relative to DMSO vehicle control (SDs above negative control mean); higher = more surviving cells; conditions: 10 µM; 3 days
Method: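 Primary phenotypic screen of >3,000 bioactive compounds (Selleck L1700 and Sigma LO1280 libraries) at a single dose of 10 µM. Compounds were added to jimpy (Plp1 mutant) mouse iPSC-derived OPCs at the start of thyroid hormone-induced oligodendrocyte differentiation, one well per compound in 384-well plates. After 3 days cells were stained for MBP, Sox10 and DAPI and imaged with an Operetta system. MBP+ oligodendrocyte number and total cell number were expressed as the number of SDs above the mean of the DMSO negative control on the same plate (n=16 control wells per plate). Hits were defined as >=4 SD for oligodendrocytes and >=2 SD for total cells.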

Question: How did the total cell number turn out when `CC[C@@]1(O)C(=O)OCc2c1cc1n(c2=O)Cc2cc3ccccc3nc2-1` [(S)-(+)-Camptothecin] was run?
Answer: -9.49

Question: Which total cell number does the source give for `CC[C@@]1(O)C(=O)OCc2c1cc1n(c2=O)Cc2cc3ccccc3nc2-1` [Camptothecin] here?
Answer: -22.6

Question: `CC1C2Cc3ccc(O)cc3C1(C)CCN2CC1CC1` (single isomer, unassigned; (+)) [(+)-Cyclazocine] was tested. Which total cell number did it give?
Answer: -1.89

Question: With `CC(C)C1CNC(C(=O)O)C1CC(=O)O` (stereo unspecified) [Dihydrokainic acid] as the compound, how does the total cell number read?
Answer: -0.564

Question: Which total cell number does the source give for `Cc1cc([C@@H]2CCCN2C)on1` [ABT-418 hydrochloride] here?
Answer: -4.48

Question: For `Clc1ccc(N2CCN(Cc3c[nH]c4ncccc34)CC2)cc1` [L-745,870 hydrochloride], which total cell number is on record?
Answer: -5.68

Question: With `COC[C@H]1OC(=O)c2coc3c2[C@@]1(C)C1=C(C3=O)C2CCC(=O)[C@@]2(C)C[C@H]1OC(C)=O` (stereo partly specified) [Wortmannin from Penicillium funiculosum] as the compound, how does the total cell number read?
Answer: -3.09

Question: For `CC[C@@H]1/C=C/C=C/C[C@H](C)[C@H](O)[C@](C)(O)C(=O)[C@H](C)[C@@H](O)[C@H](C)C(=O)[C@H](C)[C@@H](O)[C@H](C)/C=C/C(=O)O[C@H]2[C@@H](C)[C@@H](CC1)O[C@@]1(CC[C@@H](C)[C@@H](C[C@H](C)O)O1)[C@@H]2C` [Oligomycin A], which total cell number is on record?
Answer: -27.5

Question: Which total cell number does the source give for `NC(Cc1cc(O)c(O)cc1O)C(=O)O` (racemic) [6-Hydroxy-DL-DOPA] here?
Answer: -2.36

Question: For `O=c1ccc2[nH]cc(C3=CCNCC3)c2[nH]1`, which total cell number is on record?
Answer: 0.673

Question: Which total cell number does the source give for `CC1=NN=C(c2ccc(N)cc2)c2cc3c(cc2C1)OCO3` here?
Answer: -0.785

Question: `CO[C@H]1CC[C@@H](O[C@H]2C[C@H]([C@]3(C)CC[C@]4(C[C@H](O)[C@@H](C)[C@@H]([C@@H](C)/C=C(\C)C(=O)[C@H](C)C[C@H](C)C(=O)O)O4)O3)O[C@]3(O[C@@H]([C@H]4O[C@@](O)(CO)[C@H](C)C[C@@H]4C)C[C@@H]3C)[C@@H]2C)O[C@@H]1C` [Nanchangmycin] was tested. Which total cell number did it give?
Answer: -27.5

Question: For `COc1cc(C(O)CN)ccc1O` (racemic) [(±)-Normetanephrine hydrochloride], which total cell number is on record?
Answer: -1.67

Question: For `COc1cc2c(cc1OC)C1CC(=O)C(CC(C)C)CN1CC2` (stereo unspecified) [Tetrabenazine], which total cell number is on record?
Answer: -0.277

Question: `CC(N)C(O)c1ccc(O)c(O)c1` (single isomer, unassigned; (-)) [(-)-alpha-Methylnorepinephrine] was tested. Which total cell number did it give?
Answer: -0.161

Question: `CCCCC/C=C\C/C=C\C/C=C\C/C=C\CCCC(=O)NCc1ccc(O)c(OC)c1` [Arvanil] was tested. Which total cell number did it give?
Answer: -8.09
